Source: PubChem BioAssay (EPA / NIEHS)
Calls of active or inactive are those of the source. The calls were made as follows: active = hit-call score of the fitted dose curve at least 0.9, where 1 is the maximum; inactive = score below 0.9.

How the values were obtained:
[1] = BSK_LPS_SRB: Viability Assessment in the BioMAP Diversity Plus: LPS Assay (AID 2283079); settings: primary human HUVEC with PBMC;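 also: total protein by sulforhodamine B absorbance as a cytotoxicity measure; measured one day after compound addition; fitted in both directions against DMSO so loss or gain of signal counts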
How it was run: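 Overt cytotoxicity was gauged by sulforhodamine B total-protein staining in a primary human vascular endothelial and mononuclear cell co-culture 24 h post-dosing. Activity was fitted in both directions relative to DMSO.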

[2] = read-out: Interleukin-1 alpha (IL1a), IL1A (gene 3552); test: BSK_LPS_IL1a: BioMAP Diversity Plus: LPS Assay for Interleukin-1 alpha (IL1a) Biomarker Activity (AID 2283080); settings: primary human HUVEC with PBMC; actives raise or lower the signal
How it was run: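 Measured: IL-1 alpha via ELISA at 24 h in LPS-activated human umbilical vein endothelium–PBMC co-culture. Baseline: DMSO, bidirectional fitting.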

[3] = read-out: Monocyte Chemoattractant Protein-1 (MCP1), CCL2 (gene 6347); test: BSK_LPS_MCP1: BioMAP Diversity Plus: LPS Assay for Monocyte Chemoattractant Protein-1 (MCP1) Biomarker Activity (AID 2283081); settings: primary human HUVEC with PBMC; actives raise or lower the signal
How it was run: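 LPS-stimulated HUVEC/PBMC co-culture; chemical, 24 h; MCP-1 by ELISA; bidirectional fit vs DMSO; cytotoxicity via SRB (0.1% stain, 10% TCA fix, 560 nm) in parallel wells.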

[4] = BSK_LPS_PGE2: BioMAP Diversity Plus: LPS Assay for Prostaglandin E2 (PGE2) Biomarker Activity (AID 2283082); settings: primary human HUVEC with PBMC; actives raise or lower the signal
How it was run: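 Primary human endothelial cells and blood mononuclear cells, co-cultured with LPS, receive test chemical; PGE2 ELISA follows at 24 h, with SRB-stained parallel cultures flagging cytotoxicity.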

[5] = read-out: Macrophage colony-stimulating factor (MCSF), CSF1 (gene 1435); test: BSK_LPS_MCSF: BioMAP Diversity Plus: LPS Assay for Macrophage colony-stimulating factor (MCSF) Biomarker Activity (AID 2283083); settings: primary human HUVEC with PBMC; actives raise or lower the signal
How it was run: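 Compound is added to a human vascular primary co-culture of umbilical vein endothelium and blood mononuclear cells. After 24 h, M-CSF is quantified by ELISA. Signal changes are fitted in both directions against DMSO.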

[6] = read-out: Tissue Factor, F3 (gene 2152); test: BSK_LPS_TissueFactor: BioMAP Diversity Plus: LPS Assay for Tissue Factor Biomarker Activity (AID 2283084); settings: primary human HUVEC with PBMC; actives raise or lower the signal
How it was run: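 In this co-culture system of umbilical vein endothelium with PBMC, stimulated with LPS, cell-surface CD142 is detected by ELISA at 24 h. Endpoint values derive from bidirectional fitting, DMSO serving as baseline.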

[7] = read-out: Tumor necrosis factor (Homo sapiens) (UniProt P01375); test: BSK_LPS_TNFa: BioMAP Diversity Plus: LPS Assay for Tumour Necrosis Factor alpha (TNFa) Biomarker Activity (AID 2283085); settings: primary human HUVEC with PBMC; actives raise or lower the signal
How it was run: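 ELISA-based TNFa endpoint in a human endothelial–PBMC co-culture sampled 24 h post-exposure. Curves were fitted in both directions using DMSO as baseline of activity.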

[8] = read-out: Vascular cell adhesion molecule 1 (VCAM1), VCAM1 (gene 7412); test: BSK_LPS_VCAM1: BioMAP Diversity Plus: LPS Assay for Vascular cell adhesion molecule 1 (VCAM1) Biomarker Activity (AID 2283086); settings: primary human HUVEC with PBMC; actives raise or lower the signal
How it was run: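 Measured by ELISA: VCAM-1 in LPS-activated HUVEC/PBMC co-cultures 24 h after treatment. Values reflect bidirectional fitting with DMSO as baseline.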

CD38, CD38 (gene 952) = test: BSK_SAg_CD38: BioMAP Diversity Plus: SAg Assay for CD38 Biomarker Activity (AID 2283087); settings: primary human HUVEC with PBMC; actives raise or lower the signal
How it was run: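 Measures CD38 on a human endothelial/PBMC co-culture driven by SEB and TSST-1, 24 h after compound exposure, using ELISA with fluorescence detection; DMSO defines baseline for bidirectional curve fitting.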

CD69, CD69 (gene 969) = test: BSK_SAg_CD69: BioMAP Diversity Plus: SAg Assay for CD69 Biomarker Activity (AID 2283089); settings: primary human HUVEC with PBMC; actives raise or lower the signal;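 as to AC50: cell surface CD69 protein quantified by ELISA with fluorescence detection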
How it was run: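 Primary human vascular co-culture (umbilical vein endothelium with peripheral blood mononuclear cells) exposed to test chemical for 24 h. CD69 levels quantified by fluorescence ELISA; DMSO served as negative control for bidirectional fitting.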

[9] = read-out: Monocyte Chemoattractant Protein-1 (MCP1), CCL2 (gene 6347); test: BSK_SAg_MCP1: BioMAP Diversity Plus: SAg Assay for Monocyte Chemoattractant Protein-1 (MCP1) Biomarker Activity (AID 2283090); settings: primary human HUVEC with PBMC; actives raise or lower the signal
How it was run: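 Values derive from bidirectional fitting of ELISA-measured MCP1 against DMSO controls. Readings were taken 24 h after dosing human vascular endothelial cells co-cultured with peripheral blood mononuclear cells under superantigen stimulation.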

[10] = read-out: E-selectin (Homo sapiens) (UniProt P16581); test: BSK_SAg_Eselectin: BioMAP Diversity Plus: SAg Assay for Eselectin Biomarker Activity (AID 2283091); settings: primary human HUVEC with PBMC; actives raise or lower the signal
How it was run: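 Primary human endothelial cells and peripheral blood mononuclear cells were co-cultured and exposed to chemical for 24 hours. E-selectin levels were then quantified by ELISA, with bidirectional curve fitting normalised to DMSO controls.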

[11] = read-out: Monokine induced gamma interferon (MIG), CXCL9 (gene 4283); test: BSK_SAg_MIG: BioMAP Diversity Plus: SAg Assay for Monokine induced gamma interferon (MIG) Biomarker Activity (AID 2283092); settings: primary human HUVEC with PBMC; actives raise or lower the signal
How it was run: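 Endothelial cells and PBMC were co-cultured, exposed to test chemicals, and sampled 24 h later. MIG was measured by ELISA, and responses were fitted in both directions relative to DMSO.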

[12] = BSK_SAg_PBMCCytotoxicity: PBMC Cytotoxicity Assessment in the BioMAP Diversity Plus: SAg Assay (AID 2283093); settings: primary human HUVEC with PBMC;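 also: fitted both ways against DMSO so a hit may be loss or gain of signal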
How it was run: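 PBMC viability by Alamar Blue reduction, fluorescence read at 546/580 nm after 6 h dye exposure. Cells were dosed 1 h before SEB plus TSST-1 activation (20 ng/mL final each), then held 90 h; endothelial/PBMC human co-culture.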

[13] = read-out: Interleukin-8 (IL8), CXCL8 (gene 3576); test: BSK_SAg_IL8: BioMAP Diversity Plus: SAg Assay for Interleukin-8 (IL8) Biomarker Activity (AID 2283094); settings: primary human HUVEC with PBMC; actives raise or lower the signal
How it was run: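 Primary human endothelial cells with PBMC, exposed 24 h; IL-8 determined by ELISA, analysed bidirectionally relative to DMSO.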

[14] = BSK_SAg_Proliferation: Cell Proliferation Assessment in the BioMAP Diversity Plus: SAg Assay (AID 2283095); settings: primary human HUVEC with PBMC;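 also: relative cell number as total protein by SRB absorbance in sub-confluent culture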
How it was run: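 A human primary co-culture of umbilical vein endothelium and blood mononuclear cells receives compound; relative cell number is quantified at 96 h by SRB staining and 560 nm absorbance, with DMSO-referenced bidirectional curve fitting.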

[15] = BSK_SAg_SRB: Viability Assessment in the BioMAP Diversity Plus: SAg Assay (AID 2283096); settings: primary human HUVEC with PBMC;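 also: cells read one day after compound addition; hits may be either gain or loss of signal compared with DMSO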
How it was run: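 Compounds were added to a human vascular co-culture of umbilical vein endothelium and PBMC. After 24 h, parallel cultures were fixed with 10% TCA, stained with 0.1% sulforhodamine B and read at 560 nm. Gain or loss of signal was fitted relative to DMSO.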

CD40, CD40 (gene 958) = test: BSK_SAg_CD40: BioMAP Diversity Plus: SAg Assay for CD40 Biomarker Activity (AID 2283088); settings: primary human HUVEC with PBMC; actives raise or lower the signal
How it was run: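 Fluorescence ELISA read-out of CD40 from umbilical vein endothelium plus peripheral blood mononuclear cells, sampled 24 h after dosing. Values come from bidirectional curve fitting with DMSO as baseline.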

Measured: AC50

Sequence of Tumor necrosis factor (Homo sapiens) (P01375 whole entry, looked up): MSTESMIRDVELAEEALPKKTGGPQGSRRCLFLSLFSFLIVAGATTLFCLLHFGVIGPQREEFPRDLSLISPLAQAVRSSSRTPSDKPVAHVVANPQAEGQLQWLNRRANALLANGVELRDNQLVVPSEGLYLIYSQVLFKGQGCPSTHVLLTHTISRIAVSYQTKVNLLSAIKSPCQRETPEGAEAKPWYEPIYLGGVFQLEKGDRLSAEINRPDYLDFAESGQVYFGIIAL
Sequence of E-selectin (Homo sapiens) (P16581 whole entry, looked up): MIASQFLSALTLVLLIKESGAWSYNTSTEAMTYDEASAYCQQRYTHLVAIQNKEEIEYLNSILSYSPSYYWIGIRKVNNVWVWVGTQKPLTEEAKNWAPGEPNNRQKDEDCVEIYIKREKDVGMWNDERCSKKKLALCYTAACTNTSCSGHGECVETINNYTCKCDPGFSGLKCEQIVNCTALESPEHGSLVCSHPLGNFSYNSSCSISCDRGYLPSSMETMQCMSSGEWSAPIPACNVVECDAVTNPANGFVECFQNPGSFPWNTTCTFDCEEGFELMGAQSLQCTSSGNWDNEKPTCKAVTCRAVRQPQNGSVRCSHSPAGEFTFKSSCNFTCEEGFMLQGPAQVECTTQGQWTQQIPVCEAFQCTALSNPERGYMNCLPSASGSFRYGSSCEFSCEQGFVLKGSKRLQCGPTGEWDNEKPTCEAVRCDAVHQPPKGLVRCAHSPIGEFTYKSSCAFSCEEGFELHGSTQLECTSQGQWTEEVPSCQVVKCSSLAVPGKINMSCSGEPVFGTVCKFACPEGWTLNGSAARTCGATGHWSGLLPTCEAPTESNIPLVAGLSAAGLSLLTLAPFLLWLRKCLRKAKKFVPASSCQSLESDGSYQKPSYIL

CCCCOC(=O)[C@@H](C)Oc1ccc(Oc2ccc(C#N)cc2F)cc1
inactive: [1] | [2] | [3] | [4] | [5] | [6] | [7] | [8] | CD38, CD38 (gene 952) | CD69, CD69 (gene 969) | [9] | [10] | [11] | [12] | [13] | [14] | [15]

CCOC(=O)COc1cc(-c2nn(C)c(OC(F)F)c2Cl)c(F)cc1Cl
inactive: [1] | [2] | [3] | [4] | [5] | [6] | [7] | CD38, CD38 (gene 952) | CD40, CD40 (gene 958) | [9] | [10] | [11] | [12] | [13] | [14] | [15]
active: CD69, CD69 (gene 969) 3.97 µM

CC(=NC#N)N(C)Cc1ccc(Cl)nc1
inactive: [1] | [2] | [3] | [4] | [5] | [6] | [7] | [8] | CD38, CD38 (gene 952) | CD69, CD69 (gene 969) | [9] | [10] | [11] | [12] | [13] | [14] | [15]
